Holding throughout (experiment): NCI-60 one-dose screen, 48 h (100 = growth as untreated, 0 = no growth, -100 = all killed)
Details in all cases: 10 µM unless noted

In assay [1] the test system is HCT-15 colon.
Assay [2] concerns HT29 colon.
The subject of assay [3] is SNB-75 CNS.
In assay [4] the test system is U251 CNS.
Assay [5] relates to PC-3 prostate.
Assay [6] concerns SK-MEL-5 melanoma.
The test system of assay [7] is UACC-62 melanoma.
Assay [8] relates to LOX IMVI melanoma.
In assay [9] the test system is SK-MEL-28 melanoma.
For assay [10], the system named is SNB-19 CNS.

The record followed here is PubChem BioAssay (NCI).

Values joined by “and” are separate entries in the source; they are usually repeats but may differ in a detail not shown here. Identical values can stand only once. Compounds without any hit were thinned out: in the full panel of roughly 83,000, 20% have a hit.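 Plates (96-well) were seeded with cells, treated with compound at one concentration, and incubated for 48 hours before percent growth was determined.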 A number with no mark means an inactive call. Active and inactive are the calls of the source. The calls were made as follows: active = growth percent below 10; inactive = the rest.

Regarding `O=C(OCc1ccccc1)c1ccccc1`, the growth is 114% and 103% in assay [1]; 114% and 87.8% in assay [2]; 98.7% in assay [3]; 99.8% and 105% in assay [4]; 107% and 85.4% in [5]; 104% and 101% in assay [6]. For the same compound, the growth in [7] is 92.6% and 102%; in assay [8] it was 96.2%; in [9] it was 106% and 120%.

As for `CC(=O)C[n+]1ccccc1Sc1ccc(Cl)cc1`, the growth in assay [1] is 93.3%; in assay [2], 108%; in assay [3], 66.1%; in assay [4], 73%; in assay [5], 58.3%; in assay [6], 90.3%. Besides, the growth is 84.6% in assay [7], 27.6% in assay [8] and 100% in assay [9].

In the case of `O=C1CCC(=O)N1CC1CC2CCC1C2` (stereo not drawn), the growth in assay [1] is 107% and 104%; in assay [2], 103% and 95.8%; in [3] it was 87.2% and 73.1%; in [4] it was 91.7% and 100%; in assay [5], 94.1% and 104%; in assay [6], 110% and 92.6%. Also, the growth was 96.5% and 88.5% in assay [7]; 109% and 103% in [9].

For `Oc1cccnc1CN1CCOCC1`, the growth in assay [1] is 105% and 104%; in [2], 97.7% and 106%; in assay [3], 88.9% and 81.5%; in [4], 104% and 102%; in [5], 93.9% and 96.3%; in [6] it was 106% and 98.4%. Also, the growth in [7] was 101% and 94.5%; in assay [8] it was 93.1%; in assay [9], 107% and 105%.

For `CC(C)=NOC(C)C(=O)O` (stereo not drawn), the growth in [1] was 102%; in assay [2], 110%; in [3], 97.9%; in assay [4] it was 104%; in assay [5] it was 92.9%; in assay [6] it was 107%. Moreover, the growth in assay [7] is 89.4%; in assay [8] it was 97.4%; in assay [9] it was 113%.

Turning to `CC(=O)Oc1ccc(C(c2ccc(OC(C)=O)cc2)c2ccccn2)cc1`, the growth in assay [1] is 84.3% and 76.4%; in assay [2] it was 91.8% and 87.1%; in [3] it was 56.7% and 80.9%; in assay [4], 96% and 96.2%; in assay [5] it was 73.6% and 68.9%; in assay [6] it was -7.6% (active). Also, the growth in assay [7] was 96.5% and 89.4%; in [8], 90.3% and 77.5%; in assay [9], 107%.

`CS(=O)(=O)c1nsc(N)n1`: the growth in assay [1] was 107%; in assay [2] it was 101%; in [3], 93.2%; in assay [4], 102%; in [5] it was 98%; in assay [6] it was 102%. The growth was 102% in assay [7], 98.2% in assay [8] and 109% in assay [9].

Turning to `CCCCCCC(C)CC1=C(O)c2ccccc2C(=O)C1=O` (stereo not drawn), the growth in assay [1] was 28.4%; in assay [2], 66.6%; in assay [3] it was 61.6%; in assay [4], 46.3%; in assay [5], 33.9%; in [6] it was 11.9%. Further, the results for the growth in assay [7], in [8] and in [9] were 29.9%, 10.2% and 64.4%, respectively.

For the compound `COc1ccc(-n2[nH]c3c(cnc4ccccc43)c2=O)cc1`, the growth in assay [1] is 96.1% and 91.4%; in assay [2] it was 95.1% and 93.4%; in assay [3], 98.1%; in assay [4], 107%; in [5], 91.3% and 97.4%; in assay [6] it was 100% and 98.7%. For the same compound, the growth in assay [7] was 95.9% and 87.9%; in assay [8] it was 88% and 105%; in [9], 108% and 100%.

As to `CC1(C)OC(=O)C(=Cc2ccc(C#N)cc2)C(=O)O1`, the growth is 109% and 104% in [1]; 97.7% and 100% in assay [2]; 97% and 96.4% in assay [3]; 89.7% in [4]; 84.3% and 99.2% in assay [5]; 95.6% in assay [6]. For the same compound, the growth in assay [7] is 101% and 117%; in assay [8], 103%; in assay [9] it was 114% and 101%.

Take `C/C=C/C(=O)OCCCCCCCCCCCC`: the growth in assay [1] is 123%; in [2] it was 92.6%; in assay [3] it was 101%; in assay [4], 98.6%; in [5] it was 101%; in assay [6] it was 97.7%. In addition, the growth in assay [7] was 91.6%; in [8], 106%; in assay [9], 114%.

Consider `COc1ccc2oc3c(ccc[n+]3C)c(=O)c2c1`, for which the growth in assay [1] is 100%; in assay [2] it was 96.6%; in assay [3], 100%; in assay [4], 93.6%; in [5], 93.1%; in assay [6], 99.4%. Also, the growth in assay [7] was 92.6%; in [8] it was 99.9%; in assay [9] it was 103%.

On to `O=C1C(=O)c2ccccc2C(O)=C1CC=C(Cl)Cl`, for which the growth in assay [1] was 25.8% and 30.7%; in [2], 31.4% and 34.8%; in assay [3] it was 54.3% and 57.4%; in assay [4], 42.5% and 42.8%; in assay [5], 35.3% and 40.9%; in assay [6] it was 48.4% and 48.1%. Also, the growth in assay [7] is 55.7% and 60%; in assay [8], 16.7% and 27.4%; in [9], 70.1%.

Consider `O=C(O)c1cc(=O)[nH]c(=O)[nH]1`, for which the growth is 102% and 97.9% in assay [1]; 93.3% and 110% in assay [2]; 102% and 86.4% in [3]; 111% and 104% in assay [10]; 105% and 95.8% in assay [4]; 91.4% and 80.3% in [5]. In addition, the growth in assay [6] is 82.6%; in assay [7], 103% and 92.5%; in [9], 114% and 93.6%.

For `Cc1ccc(S(=O)(=O)n2ccnc2)cc1`, the growth in [1] was 105%; in assay [2], 106%; in assay [3], 87.6%; in assay [4], 101%; in [5] it was 103%; in assay [6], 99.9%. Further, the growth in assay [7] is 92.7%; in [9] it was 111%.

As for `COc1cc(C2c3cc4c(cc3C(OC(=O)C[n+]3ccccc3)C3COC(=O)C23)OCO4)cc(OC)c1OC` (stereo not drawn), the growth is 4.19% (active) in [1]; 4.68% (active) in [2]; 48.3% in assay [3]; 2.86% (active) in assay [4]; 35% in assay [5]; -32.5% (active) in [6]. For the same compound, the values for the growth in assay [7], in assay [8] and in [9] were 15.9%, 12.7% and 61.6%, respectively.

Regarding `CCOC(=O)C1=CC(=O)CC(C)(C)O1`, the growth in [1] was 101% and 103%; in assay [2] it was 92.6% and 101%; in assay [3], 116%; in assay [10], 104% and 109%; in assay [4] it was 104% and 99.9%; in [5], 88.7% and 105%. Moreover, the growth was 112% in assay [6]; 104% and 106% in [7]; 119% and 120% in [9].

For `CCOC(=O)CN1CCC(C(=O)OCC)CC1`, the growth in assay [1] was 125%; in [2], 104%; in [3], 106%; in assay [4], 107%; in assay [5] it was 88.8%; in [6] it was 103%. Also, the growth is 94.6% in assay [7], 99.3% in [8] and 108% in assay [9].

For the compound `Cc1cccc(Cl)c1N`, the growth was 109% in assay [1]; 109% in [2]; 100% in assay [3]; 108% in [4]; 95.5% in assay [5]; 110% in assay [6]. Besides, the growth was 103% in assay [7], 98.6% in assay [8] and 106% in assay [9].

Consider `N#Cc1ccc(/C=C/C(=O)c2ccccc2)cc1`, for which the growth is 12% and 70.5% in [2]; 87.3% in assay [3]; 89.9% in [10]; 33.2% and 62.5% in assay [4]; 52.2% in [5]; 90.9% and 102% in [6]. For the same compound, the growth in [7] was 91.3% and 89.9%; in assay [8], 28% and 82%; in [9] it was 124% and 93.1%.

For `O=C(O)Cc1cc(=O)[nH]n(-c2ccccc2)c1=O`, the growth in assay [1] was 107%; in assay [2] it was 103%; in assay [3], 91.3%; in assay [4], 99.9%; in assay [5] it was 94%; in [6], 107%. For the same compound, the growth in assay [7] was 101%; in [8], 100%; in assay [9] it was 110%.

As for `C(#CCN1CCOCC1)CCCN1CCOCC1`, the growth is 91% and 99.6% in assay [1]; 106% and 105% in assay [2]; 83.7% and 104% in [3]; 102% and 98.7% in assay [4]; 99.9% and 93.2% in assay [5]; 101% and 104% in assay [6]. The growth in assay [7] is 96.3% and 96.5%; in assay [8], 102% and 99.6%; in [9], 107% and 110%.

Consider `COc1ccc2nccc(Cl)c2c1`, for which the growth was 109% in assay [1]; 104% in [2]; 91.1% in assay [3]; 97.6% in assay [4]; 95.3% in assay [5]; 102% in assay [6]. For the same compound, the growth in [7] was 89.6%; in assay [8], 97.9%; in assay [9], 110%.

Regarding `Cn1c(N)c(N=O)c(=O)n(C)c1=O`, the growth was 105% and 101% in assay [1]; 111% and 90.2% in assay [2]; 86.9% and 92.6% in assay [3]; 92.9% and 101% in assay [4]; 96.2% and 96.9% in assay [5]; 137% and 99.6% in assay [6]. Further, the growth in assay [7] was 103% and 93.1%; in assay [8], 100%; in assay [9], 104% and 100%.

As for `CCOC(=O)c1ccc(N2C(=O)C(Cl)(c3ccccc3)C2c2ccco2)cc1` (stereo not drawn), the growth is 67% in [1]; 78.9% in assay [2]; 82.3% in assay [3]; 79.1% in [4]; 85.9% in assay [5]; 70.4% in [6]. The growth in assay [7] is 72.1%; in [8], 77%; in assay [9] it was 88.3%.
